# About 16,000 (4.4%) of roughly 360,000 compounds were called active. Not shown: some 9% with an inconclusive outcome. The call rests on the fitted dose curve; in most records, active means well fitted inhibition curve with a large enough effect; inconclusive means small, poorly fitted or top-dose-only effect; inactive means no such curve, though single readings can be large or run the other way. The sample as a whole holds a higher share of actives than the screen did.
# Biological target: Bromodomain adjacent to zinc finger domain protein 2B (Homo sapiens) (UniProt Q9UIF8)
# Sequence (Q9UIF8 whole entry, looked up, the tested form may be a part): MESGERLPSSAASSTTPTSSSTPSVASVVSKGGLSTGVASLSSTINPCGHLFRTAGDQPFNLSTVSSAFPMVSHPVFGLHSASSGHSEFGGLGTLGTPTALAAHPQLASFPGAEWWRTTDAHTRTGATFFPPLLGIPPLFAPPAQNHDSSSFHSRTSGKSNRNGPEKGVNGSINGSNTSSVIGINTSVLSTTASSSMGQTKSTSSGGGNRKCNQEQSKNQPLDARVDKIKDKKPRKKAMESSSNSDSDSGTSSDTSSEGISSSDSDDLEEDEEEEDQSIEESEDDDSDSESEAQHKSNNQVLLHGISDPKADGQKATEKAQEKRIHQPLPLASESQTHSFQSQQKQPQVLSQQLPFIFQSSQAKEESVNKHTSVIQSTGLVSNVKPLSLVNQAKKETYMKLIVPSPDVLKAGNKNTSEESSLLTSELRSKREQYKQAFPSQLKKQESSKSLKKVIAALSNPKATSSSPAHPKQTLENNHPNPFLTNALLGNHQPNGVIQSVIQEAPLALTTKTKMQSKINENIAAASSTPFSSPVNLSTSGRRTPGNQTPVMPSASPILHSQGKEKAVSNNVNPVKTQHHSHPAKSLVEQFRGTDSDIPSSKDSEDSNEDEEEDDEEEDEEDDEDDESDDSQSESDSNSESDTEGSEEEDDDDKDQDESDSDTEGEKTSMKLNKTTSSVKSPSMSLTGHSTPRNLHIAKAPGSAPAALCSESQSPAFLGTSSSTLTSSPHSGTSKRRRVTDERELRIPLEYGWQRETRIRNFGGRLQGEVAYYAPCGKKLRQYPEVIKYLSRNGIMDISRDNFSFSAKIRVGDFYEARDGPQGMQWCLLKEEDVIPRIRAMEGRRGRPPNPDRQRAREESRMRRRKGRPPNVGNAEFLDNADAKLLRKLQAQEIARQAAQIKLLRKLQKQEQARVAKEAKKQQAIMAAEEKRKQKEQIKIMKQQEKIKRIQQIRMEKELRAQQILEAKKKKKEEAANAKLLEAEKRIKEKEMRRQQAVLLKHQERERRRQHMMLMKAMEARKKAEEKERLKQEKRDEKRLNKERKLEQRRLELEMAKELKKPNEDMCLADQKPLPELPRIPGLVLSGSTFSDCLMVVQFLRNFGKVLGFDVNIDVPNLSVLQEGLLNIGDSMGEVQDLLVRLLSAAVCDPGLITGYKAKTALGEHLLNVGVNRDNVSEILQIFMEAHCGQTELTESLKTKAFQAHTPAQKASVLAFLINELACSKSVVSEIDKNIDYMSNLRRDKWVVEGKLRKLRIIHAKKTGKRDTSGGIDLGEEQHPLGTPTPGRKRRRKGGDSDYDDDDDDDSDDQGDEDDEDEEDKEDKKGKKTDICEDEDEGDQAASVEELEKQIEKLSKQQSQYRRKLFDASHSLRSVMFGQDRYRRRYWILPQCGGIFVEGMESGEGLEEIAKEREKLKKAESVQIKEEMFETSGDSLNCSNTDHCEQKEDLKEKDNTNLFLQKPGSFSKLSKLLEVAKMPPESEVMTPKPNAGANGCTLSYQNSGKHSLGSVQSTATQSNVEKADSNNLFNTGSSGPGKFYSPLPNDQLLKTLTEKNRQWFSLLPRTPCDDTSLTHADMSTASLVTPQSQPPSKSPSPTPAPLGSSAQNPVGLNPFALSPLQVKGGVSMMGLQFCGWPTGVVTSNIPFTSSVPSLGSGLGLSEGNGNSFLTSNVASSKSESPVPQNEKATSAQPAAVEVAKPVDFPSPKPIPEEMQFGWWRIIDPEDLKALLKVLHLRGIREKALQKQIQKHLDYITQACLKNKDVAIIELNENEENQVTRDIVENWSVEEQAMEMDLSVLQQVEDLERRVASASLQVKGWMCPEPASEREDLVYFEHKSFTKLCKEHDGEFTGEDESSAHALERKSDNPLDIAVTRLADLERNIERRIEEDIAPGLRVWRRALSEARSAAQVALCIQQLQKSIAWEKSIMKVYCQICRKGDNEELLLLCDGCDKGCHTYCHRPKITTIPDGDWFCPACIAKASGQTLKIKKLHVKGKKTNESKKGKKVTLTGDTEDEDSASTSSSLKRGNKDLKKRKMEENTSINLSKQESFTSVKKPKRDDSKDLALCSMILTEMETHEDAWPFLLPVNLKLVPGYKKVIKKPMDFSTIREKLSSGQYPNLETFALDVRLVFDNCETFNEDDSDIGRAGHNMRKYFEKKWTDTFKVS
# Experiment: qHTS Assay for Inhibitors of BAZ2B; further: nearly all actives have a fitted effect of over 60% in size
# Settings: AlphaScreen BAZ2B-H3K14Ac peptide displacement; series mostly up to 114 µM; activity change, negative = inhibition: at the top concentration
# Summary of the method: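 BAZ2B 50 nM plus b-H3(5-23)K14Ac 50 nM, PBS pH 7.4/0.01% Tween-20, 30 min RT; compound added (max 110 uM), 30 min RT; streptavidin donor/Ni-chelate acceptor beads 10 ug/mL final, 20 min dark; AlphaScreen read.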
# On the % scale 0 is the no-effect control and ±100 the full control effect; potency means the concentration at half of the fitted maximal effect.
Structure (SMILES),Potency,"activity change, negative = inhibition"
CCOC(=O)c1ccc(NC(=O)C2CC(=O)N(c3ccc(C(C)C)cc3)C2)cc1 (stereo not drawn),–,-1.68% (inactive)
Cc1cccc(NC(=O)c2ccc3nc(C(C)C)oc3c2)c1C,–,27.1% (inactive)
CC(=O)c1cc(-c2ccccc2)n(CCC(=O)NC2CCCCCC2)c1C,50.1 µM (active),–
COc1ccc(CCNS(=O)(=O)c2cc(-c3cc(C)no3)ccc2C)cc1OC,–,-3.59% (inactive)
Cc1cccc(-n2ncc(C(=O)N3CCN(c4ccc(Cl)cc4)CC3)c2C2CCN(C(=O)OC(C)(C)C)CC2)c1,–,-17.4% [at 57.1 µM] (inactive)
O=C(CCc1ccccc1)NCCc1cccs1,–,13.8% (inactive)
O=[N+]([O-])c1cc(Br)c(O)c(/C=N/Nc2nc3ccccc3s2)c1,35.5 µM (active),–
COc1cc(OC)cc(C(=O)Nc2c(C(=O)Nc3ccc(F)cc3)oc3ccccc23)c1,–,-0.325% (inactive)
CCOC(=O)c1cccc(NC(=O)c2cc(S(=O)(=O)N3CCCC(C)C3)cn2C)c1 (stereo not drawn),–,-18.7% (inactive)
CCOC(=O)c1c(C)n(S(=O)(=O)c2ccc(C)cc2C)c2ccc(NS(=O)(=O)c3ccc(C)cc3C)cc12,–,-21.2% (inactive)
COc1ccccc1-c1nnc(C2CCN(C(=O)c3ccc(Cl)cc3)CC2)o1,–,-15% (inactive)
COc1ccc(NCc2nnc(SCc3ccccc3)n2-c2ccc(OC)cc2)cc1,50.1 µM (active),–
C/C(=N\N1CCN(Cc2ccc(C)cc2)CC1)c1ccco1,–,-28.7% (inactive)
O=C(N/N=C/c1ccco1)c1ccc(C(=O)N/N=C/c2ccco2)o1,56.2 µM (active),–
CSc1c(SCc2ccccc2)cnn(Cc2ccccc2)c1=O,–,12.4% (inactive)
CN(CC1CCCO1)S(=O)(=O)c1ccc(C(=O)Nc2ccc([N+](=O)[O-])cc2)cc1 (stereo not drawn),–,-21.8% (inactive)
COc1cccc(NC(=O)C(=O)NCC(c2ccc3c(c2)OCO3)N2CCN(C)CC2)c1 (stereo not drawn),–,3.37% (inactive)
Cc1nc2nc(SCC(=O)NC3CCC(C)CC3)nn2c(C)c1Cc1ccccc1Cl (stereo not drawn),–,-13.3% (inactive)
O=C(c1ccco1)N1CCN=C1SCc1cccc(Cl)c1,–,-1.87% (inactive)
CCN1/C(=C/C(=S)Nc2ccccc2)Sc2ccccc21,22.4 µM (active),–
COc1cc(CN2CC(C)CC(C)C2)cc([N+](=O)[O-])c1O (stereo not drawn),–,-4.76% (inactive)
Cc1ccc(C(=O)CC2(O)C(=O)N(CCc3ccccc3)c3ccc(Br)cc32)cc1 (stereo not drawn),–,-13.9% (inactive)
Cc1ccc(NC(=O)CSc2nc3c([nH]c4ccccc43)c(=O)n2-c2ccccc2)c(C)c1,–,-1.13% (inactive)
Cc1ccccc1CS(=O)(=O)CC1Nc2ccc(C(=O)NCc3ccc(Cl)cc3)cc2NC1=O (stereo not drawn),–,5.28% [at 57.1 µM] (inactive)
Cc1ccc(CNC(=O)CCc2c(C)nc3c(c(C)nn3-c3ccccc3)c2C)cc1,–,-0.737% (inactive)
CCN(c1ccc(NC(=O)COC(=O)CCc2nc3ccccc3n2-c2ccccc2)cc1)C(C)C,25.1 µM (active),–

Structure (SMILES),Potency,"activity change, negative = inhibition"
Cc1ccc(NC(=O)NC(C)c2c(-n3cccc3)sc(C)c2C)c(C)c1 (stereo not drawn),–,2.45% (inactive)
CCOc1ccc2nc(N3CCCC(C(=O)Nc4cc(C)ccc4C)C3)sc2c1 (stereo not drawn),–,-6.74% (inactive)
COc1ccccc1CNC(=O)NCc1noc2ccc(C)cc12,–,-0.276% (inactive)
CN(C)CCCN(C(=O)c1ccc(S(=O)(=O)N2CCCc3ccccc32)cc1)c1nc2ccc(F)cc2s1,28.2 µM (active),–
COc1ccccc1N1CCN(C(CNC(=O)C(=O)NCc2ccc(C)cc2)c2cccnc2)CC1 (stereo not drawn),–,-3.79% (inactive)
CCCCN1C(=O)/C(=C/C=C2/C=Cc3ccccc3N2CC)SC1=S,–,-28.8% (inactive)
Cc1cc(C)cc(-n2c(SCC(=O)NCC3CCCO3)nc3c([nH]c4ccccc43)c2=O)c1 (stereo not drawn),–,-1.42% (inactive)
O=C(CSc1nc(=O)[nH]c2c1CCCC2)Nc1cc(C(F)(F)F)ccc1Cl,–,-4.05% (inactive)
CN(C)CCOCCOc1ccc(Cl)c2ccccc12,50.1 µM (active),–
COc1ccc(C(=O)NNc2cc(C)nc(NNC(=O)c3ccc(OC)cc3)n2)cc1,–,17.5% (inactive)
Cc1ccc(-c2cc(C(=O)Nc3nn[nH]n3)c3ccccc3n2)c(C)c1,–,7.22% (inactive)
CCOc1ccc(Nc2c(S(=O)(=O)c3ccccc3)cnc3ccccc23)cc1,–,-29.1% (inactive)
CCn1c2ccccc2c2cc(NC(=O)CNC)ccc21,56.2 µM (active),–
Cc1ccc(SCC(=O)Nc2ccc3oc(-c4ccccc4C)nc3c2)cc1,–,3.57% (inactive)
Cc1ccc(NC2=NC(c3ccccc3)n3c(nc(C)cc3=O)N2)cc1 (stereo not drawn),–,12.2% (inactive)
COc1cc2ccccc2cc1C(=O)Nc1nc(C)c(C(C)=O)s1,–,6.28% (inactive)
COc1ccc(NC(=O)CSc2nc3ccccc3c(=O)n2C)cc1,–,12.4% (inactive)
COc1ccccc1CN1CCN(C(c2ccccc2)c2ccccc2)CC1,79.4 µM (active),–
CCOc1ccccc1N(CC)C(=O)Nc1cn(C)c(=O)c2ccccc12,–,6.05% (inactive)
Cc1nn(C(C)C(=O)NCCc2ccccc2)c(=O)c2c1sc1ccccc12 (stereo not drawn),–,-8.46% (inactive)
COc1ccc(Cn2c(C(=O)O)c(CNCCc3cccs3)c3ccc(OC)cc32)cc1,–,-35.3% (inactive)
CCOC(=O)c1ccc(NC(=O)Cn2c(=O)n(-c3ccc(C)cc3)c(=O)c3c2cnn3C)cc1,–,-1.23% (inactive)
COc1ccc(N2C(=O)C(Cc3ccccc3)NC2=S)cc1 (stereo not drawn),–,-3.55% (inactive)
CC(=O)c1ccc(NC(=O)CSc2nnc(NC(=O)Nc3ccccc3)s2)cc1,–,7.08% (inactive)
Cc1ccc(C)c(OCC(=O)N2CCN(C(=O)c3ccco3)CC2)c1,–,6.13% (inactive)
Cc1cccc(Cn2cnc3c(N)c(C)c(C)cc32)c1,56.2 µM (active),–

Structure (SMILES),Potency,"activity change, negative = inhibition"
Cc1ccc(NC(=O)c2oc3ccccc3c2NC(=O)Cc2cccs2)cc1,–,-17.6% (inactive)
O=C(NCCc1c[nH]c2ccccc12)c1cccc(Br)c1,–,-24.7% (inactive)
Cc1ccc(OCCn2c(CNc3ccccc3C)nc3ccccc32)cc1,–,-26.1% (inactive)
CCOC(=O)C1Sc2[nH]c(=O)sc2C(c2ccc(Cl)cc2)C1C(=O)OCC (stereo not drawn),50.1 µM (active),–
CCCCNc1ccc(-c2nc(-c3ccncc3)no2)cc1[N+](=O)[O-],–,-14.3% (inactive)
Cc1ccc(Oc2c(C(F)(F)F)oc3c(CN4CCCCC4)c(O)ccc3c2=O)cc1,–,-2.73% (inactive)
Fc1ccc(-n2ncc3c(Nc4ccc(Oc5ccccc5)cc4)ncnc32)cc1,–,2.34% (inactive)
Cn1c(C(=O)N2CCCC(C(=O)NCc3ccccc3)C2)cc2sccc21 (stereo not drawn),–,-26% (inactive)
CN(C)c1cccc(C(=O)Nc2nc3ccc(S(=O)(=O)NC(C)(C)C)cc3s2)c1,–,-20.8% (inactive)
COc1ccccc1CNc1nccn(-c2ccc(F)cc2)c1=O,–,-18.1% (inactive)
O=C(NCc1ccccc1)C1CCN(S(=O)(=O)c2ccc3[nH]c(=O)ccc3c2)CC1,–,7.93% (inactive)
Cn1c(COc2ccccc2C(C)(C)C)nc2ccccc21,–,-4.66% (inactive)
CCOC(=O)c1ccc(CN(Cc2ccccc2)S(=O)(=O)c2ccc(Cl)cc2)cc1,–,47.5% (inactive)
CC1CC(=O)Nc2ccccc2N1S(=O)(=O)c1cccs1 (stereo not drawn),–,2.06% (inactive)
COc1ccc(OCCn2cc(C(=O)C3CCCCC3)c3ccccc32)cc1,–,15.3% [at 57.1 µM] (inactive)
CCOc1cc(/C=N/NC(=O)c2cc(-c3ccccc3)nc3ccccc23)ccc1O,–,-0.596% (inactive)
CC(=O)N1C(=O)/C(=C2\SC(=S)N(NC(=O)c3ccc(O)cc3)C2=O)c2ccccc21,39.8 µM (active),–
NC(=O)CSc1c[nH]c2ccccc12,–,7.21% (inactive)
CCCCOc1ccc(CN2C(=O)C(=O)c3cc(Br)cc(C)c32)cc1OC,6.31 µM (active),–
C#CC(CCN1CCCCC1)(OC)c1ccccc1 (stereo not drawn),–,-3.06% (inactive)
COc1ccc(CNc2nc(-c3ccccc3)nn2C(=O)c2ccccc2OC)cc1,–,-2.25% (inactive)
O=C(O)CCC(=O)N(Cc1cccs1)Cc1cccs1,56.2 µM (active),–
O=C(CN1c2ccccc2S(=O)(=O)c2ccccc21)Nc1cccc(C(F)(F)F)c1,–,-20% (inactive)
COC(=O)c1ccccc1NC(=O)c1cc(-c2ccccc2O)no1,–,-17.4% (inactive)
COc1ccc(CCNC(=O)CCc2ccccc2O)cc1OC,–,11.6% (inactive)
Cn1c(=O)c(C(=O)O)nn(-c2ccccc2)c1=O,–,-1.4% (inactive)

Structure (SMILES),Potency,"activity change, negative = inhibition"
Nc1ccc(-c2sc(N)nc2-c2ccccc2)cc1,50.1 µM (active),–
Cc1ccc(CN2CCCn3nc(C(=O)NCc4ccccc4Cl)cc3C2=O)cc1,–,-15.9% (inactive)
COc1ccc(C(=O)COC(=O)c2ccc([N+](=O)[O-])s2)cc1OC,–,1.73% (inactive)
Cc1ccc(-c2ccc(CCC(=O)O)n2-c2ccc(C(N)=O)cc2)cc1,–,-20.2% (inactive)
CCOC(=O)COc1cc(OCC(=O)OCC)c2c(=O)cc(-c3ccccc3)oc2c1,–,3.07% (inactive)
CN(C)CCOc1cccc(Br)c1,44.7 µM (active),–
Cc1cc(C)c(NC(=O)CCc2c(C)nc3c(c(C)nn3C(C)(C)C)c2C)c(C)c1,–,-12.1% (inactive)
COc1ccc(NC(=O)c2sc3nc(-c4cc5cccc(OC)c5oc4=O)[nH]c(=O)c3c2C)cc1,–,5.3% (inactive)
CC(C)c1ccc(NC(=O)C2CCN(c3nc(-c4ccc(C(C)C)cc4)no3)CC2)cc1,–,17.5% (inactive)
Cc1ccc(-n2c(SCC(=O)c3ccccc3)nc3c([nH]c4ccccc43)c2=O)cc1,–,2.93% (inactive)
CSc1nc(-c2ccccc2Cl)nc2c1Cc1c(CO)cnc(C)c1O2,–,-8.33% (inactive)
Cc1nn(-c2ccc(N3CCCCC3)nn2)c(C)c1CCC(=O)NCc1ccc(F)cc1,79.4 µM (active),–
Cc1cc(-c2ccc(C)c(S(=O)(=O)N3c4ccccc4CC3C)c2)on1 (stereo not drawn),–,12.6% (inactive)
COc1ccc2c(c1OC)C(=O)N(c1ncn[nH]1)C2,56.2 µM (active),–
Cc1ccn2c(=O)nc(SCC(=O)NCc3ccc4c(c3)OCO4)nc2c1,56.2 µM (active),–
COc1ccc(-c2csc(NC(=O)COC(=O)c3ccc(Br)o3)n2)cc1,–,-0.695% (inactive)
C/C(=N\NC(N)=S)c1ccncc1,50.1 µM (active),–
COc1cccc(CNC(=O)Cn2ncn3c(cc4ccccc43)c2=O)c1,–,2.55% (inactive)
COc1ccc(-c2cc(C(=O)NCc3cc(OC)c(OC)c(OC)c3)[nH]n2)cc1,–,-15.3% (inactive)
S=c1[nH]nc(-c2ccco2)n1/N=C/c1ccc(Br)s1,70.8 µM (active),–
Cc1ccc(CNC(=O)CCc2c(C)nc3nc(CNC(=O)OC(C)(C)C)nn3c2C)cc1,–,2.01% (inactive)
O=C(CSc1ncc(S(=O)(=O)c2ccc(Br)cc2)c(=O)[nH]1)Nc1ccc2c(c1)OCCO2,–,-25.2% (inactive)
CCc1ccccc1N(C)C(=O)C1CCCN(c2ncnc3onc(-c4ccc(F)cc4)c23)C1 (stereo not drawn),–,6.53% [at 57.1 µM] (inactive)
COCCNC(=O)CSc1c(C)cnc2c1c(=O)n(C)c(=O)n2C,–,4.31% (inactive)
CCN(CCCNC(=O)Cn1ncc2c([nH]c3ccccc32)c1=O)c1cccc(C)c1,–,-10.1% (inactive)

# From PubChem BioAssay AID504333 (National Center for Advancing Translational Sciences (NCATS), 2011)
